Measurements: article PMC8384837, “Expanding the binding specificity for RNA recognition by a PUF domain”
Positions count from the first letter of the chain named.

What was measured:
Assay in all cases: yeast three-hybrid, YBZ-1, SC-Leu-His + 0.5 mM 3-AT, 4 days
Conditions in all cases: tags: N-Gal4 AD-HA kept; label: inside an RPR1-promoter hybrid RNA with tandem MS2 sites; ssRNA
[1] = biological target: PUM1 PUF domain R1-NRR (Homo sapiens, UniProt Q14671 828-1176, S863N;Q867R)
In short: (§1)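 The interaction score is the log change in how often each variant appears, from input to selection. Frequencies came from PCR-amplified, Illumina-sequenced repeat regions of Pumilio-1 PUF domain libraries grown in strain YBZ-1 (LexA–MS2 coat fusion, HIS3 reporter) alongside matching RNA elements. Input plates were SC-Leu and selection plates were SC-Leu-His + 0.5 mM 3-AT, each for four days, and the log2 calculation used a pseudocount of 1 where a variant was absent.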

[2] = biological target: PUM1 PUF domain R8-LYC (Homo sapiens, UniProt Q14671 828-1176, N1122L;Q1126C)
In short: as §1

[3] = biological target: PUM1 PUF domain R8-RSR (Homo sapiens, UniProt Q14671 828-1176, N1122R;Y1123S;Q1126R)
In short: as §1

[4] = biological target: PUM1 PUF domain R8-KRR (Homo sapiens, UniProt Q14671 828-1176, N1122K;Y1123R;Q1126R)
In short: as §1

[5] = biological target: T1, PUM1 PUF domain R6-VWQ (Homo sapiens, UniProt Q14671 828-1176, N1043V;Y1044W)
T1 sequence: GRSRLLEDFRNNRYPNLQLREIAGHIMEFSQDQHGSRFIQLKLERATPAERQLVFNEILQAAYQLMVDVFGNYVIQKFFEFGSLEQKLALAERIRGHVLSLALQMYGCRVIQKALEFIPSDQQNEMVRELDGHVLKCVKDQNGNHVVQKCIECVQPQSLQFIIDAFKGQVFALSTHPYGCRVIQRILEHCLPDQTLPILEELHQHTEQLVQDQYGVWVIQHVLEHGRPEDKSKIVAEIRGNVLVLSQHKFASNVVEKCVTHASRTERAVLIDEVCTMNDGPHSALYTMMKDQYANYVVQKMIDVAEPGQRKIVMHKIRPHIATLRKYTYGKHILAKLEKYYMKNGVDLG
In short: as §1

[6] = biological target: PUM1 PUF domain R3-EWS (Homo sapiens, UniProt Q14671 828-1176, C935E;R936W;Q939S)
In short: as §1

[7] = biological target: T2, PUM1 PUF domain R6-HYL (Homo sapiens, UniProt Q14671 828-1176, N1043H;Q1047L)
T2 sequence: T1 sequence with V216H, W217Y, Q220L
In short: as §1

[8] = biological target: PUM1 PUF domain R3-GRP (Homo sapiens, UniProt Q14671 828-1176, C935G;Q939P)
In short: as §1

[9] = biological target: PUM1 PUF domain R3-SRC (Homo sapiens, UniProt Q14671 828-1176, C935S;Q939C)
In short: as §1

[10] = biological target: PUM1 PUF domain R7-KYR (Homo sapiens, UniProt Q14671 828-1176, S1079K;N1080Y;E1083R)
In short: as §1

[11] = biological target: PUM1 PUF domain R5-DRC (Homo sapiens, UniProt Q14671 828-1176, C1007D;Q1011C)
In short: as §1

[12] = biological target: PUM1 PUF domain R5-MRN (Homo sapiens, UniProt Q14671 828-1176, C1007M;Q1011N)
In short: as §1

[13] = biological target: T3, PUM1 PUF domain R6-SFS (Homo sapiens, UniProt Q14671 828-1176, N1043S;Y1044F;Q1047S)
T3 sequence: T1 sequence with V216S, W217F, Q220S
In short: as §1

[14] = biological target: PUM1 PUF domain R3-YFG (Homo sapiens, UniProt Q14671 828-1176, C935Y;R936F;Q939G)
In short: as §1

[15] = biological target: PUM1 PUF domain R5-DHV (Homo sapiens, UniProt Q14671 828-1176, C1007D;R1008H;Q1011V)
In short: as §1

[16] = biological target: T4, PUM1 PUF domain R6-NWP (Homo sapiens, UniProt Q14671 828-1176, Y1044W;Q1047P)
T4 sequence: T1 sequence with V216N, Q220P
In short: as §1

[17] = biological target: PUM1 PUF domain R4-GPQ (Homo sapiens, UniProt Q14671 828-1176, N971G;H972P)
In short: as §1

GGCUAGAACUAGUGGAUCCCCCGGCGCCCGGCGGCUCGAGCCCGGGUAAGUGUAAAUCGUCUGCAUGCCGCCGGGCGCCAUGCCUGCAGGUCGACUCUAGAAAACAUG
binding signal [1]: 3.87 log2 enrichment (interaction score)

GGCUAGAACUAGUGGAUCCCCCGGCGCCCGGCGGCUCGAGCCCGGGUAAGCGUAAAUAGUCUGCAUGCCGCCGGGCGCCAUGCCUGCAGGUCGACUCUAGAAAACAUG
binding signal [2]: 2.73 log2 enrichment (interaction score)
binding signal [3]: 2.47 log2 enrichment (interaction score)
binding signal [4]: 5.14 log2 enrichment (interaction score)

GGCUAGAACUAGUGGAUCCCCCGGCGCCCGGCGGCUCGAGCCCGGGUAAGUGAAAAUAGUCUGCAUGCCGCCGGGCGCCAUGCCUGCAGGUCGACUCUAGAAAACAUG
binding signal [5]: 8.55 log2 enrichment (interaction score)

GGCUAGAACUAGUGGAUCCCCCGGCGCCCGGCGGCUCGAGCCCGGGUAAGUGUAAAUAGUCUGCAUGCCGCCGGGCGCCAUGCCUGCAGGUCGACUCUAGAAAACAUG
binding signal [6]: 3.46 log2 enrichment (interaction score)
binding signal [7]: 3.8 log2 enrichment (interaction score)
binding signal [8]: 4.87 log2 enrichment (interaction score)
binding signal [9]: 2.73 log2 enrichment (interaction score)
binding signal [10]: 2.75 log2 enrichment (interaction score)
binding signal [11]: 3.83 log2 enrichment (interaction score)
binding signal [12]: 3.24 log2 enrichment (interaction score)
binding signal [13]: 4.67 log2 enrichment (interaction score)
binding signal [14]: 4.07 log2 enrichment (interaction score)
binding signal [15]: 3.41 log2 enrichment (interaction score)
binding signal [4]: 3.15 log2 enrichment (interaction score)
binding signal [16]: 2.64 log2 enrichment (interaction score)

GGCUAGAACUAGUGGAUCCCCCGGCGCCCGGCGGCUCGAGCCCGGGUAAGUCUAAAUAGUCUGCAUGCCGCCGGGCGCCAUGCCUGCAGGUCGACUCUAGAAAACAUG
binding signal [10]: 5.86 log2 enrichment (interaction score)

GGCUAGAACUAGUGGAUCCCCCGGCGCCCGGCGGCUCGAGCCCGGGUAAGUGUACAUAGUCUGCAUGCCGCCGGGCGCCAUGCCUGCAGGUCGACUCUAGAAAACAUG
binding signal [17]: 2.42 log2 enrichment (interaction score)
